# Several values for one entry are separate records, joined by “and”; a condition that tells them apart may be missing. Identical values can stand only once. Counter-ions that a name gives are not always drawn. Among all 5,800 compounds or so, about 620 (11%) showed activity. The full list was thinned out, with actives kept by preference. A number with no mark means an inactive call.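 Rule for the calls: active = score above a cut-off or among the top three wells of a plate; in these data no inactive exceeds 0.85.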
# Tested on: primary human hepatic stellate cells (donor 1)
# Assay: scaled lipid accumulation score (0 = DMSO-like, 1 = nortriptyline-like); higher = stronger HSC inactivation (lipid re-accumulation), active = hit call of the paper
# Settings: 48 h
# [1] = library stock concentration: 3.33 mM
# [2] = library stock concentration: 10 mM
# [3] = library stock concentration: 80 uM
# [4] = library stock concentration: 400 uM
# [5] = library stock concentration: 2 mM
# [6] = library stock concentration: 1 mM
# [7] = library stock concentration: 4.9 mM
compound,measurement,setting,value
C[C@]1(c2nc3c(C(N)=O)cccc3[nH]2)CCCN1 [Veliparib (ABT-888)],scaled lipid accumulation score,[1],≤ 0
same,scaled lipid accumulation score,[2],≤ 0
C[C@]1(c2nc3c(C(N)=O)cccc3[nH]2)CCCN1 [Veliparib],scaled lipid accumulation score,[3],0.0075
same,scaled lipid accumulation score,[4],≤ -0.0045
same,scaled lipid accumulation score,[5],≤ -0.0045
same,scaled lipid accumulation score,[2],≤ -0.0045
CCCCCCCC/C=C\C/C=C\C/C=C\CCCC(=O)O [Mead acid (20:3 n-9)],scaled lipid accumulation score,[6],0.025
NC(=O)CCC/C=C\C[C@@H]1[C@@H](/C=C/[C@@H](O)CCc2ccccc2)[C@H](O)C[C@@H]1O [17-phenyl trinor Prostaglandin F2.alpha. amide],scaled lipid accumulation score,[6],≤ 0
CS(=O)(=O)CCNCc1ccc(-c2ccc3ncnc(Nc4ccc(OCc5cccc(F)c5)c(Cl)c4)c3c2)o1.Cc1ccc(S(=O)(=O)O)cc1.Cc1ccc(S(=O)(=O)O)cc1 [listing 1 of 2 here],scaled lipid accumulation score,[1],1.36 (active)
same,scaled lipid accumulation score,[2],1.55 (active)
CS(=O)(=O)CCNCc1ccc(-c2ccc3ncnc(Nc4ccc(OCc5cccc(F)c5)c(Cl)c4)c3c2)o1.Cc1ccc(S(=O)(=O)O)cc1.Cc1ccc(S(=O)(=O)O)cc1 [listing 2 of 2 here],scaled lipid accumulation score,[2],1.23 (active)
CCCCC[C@H](O)/C=C/[C@@H]1[C@@H](C/C=C/CCCC(=O)O)[C@@H](O)C[C@H]1O [5-trans Prostaglandin F2.alpha. (tromethamine salt)],scaled lipid accumulation score,[6],≤ 0
CCCCC[C@H](O)/C=C/[C@@H]1[C@@H](C/C=C/CCCC(=O)O)[C@@H](O)C[C@H]1O [5-trans Prostaglandin F2.alpha.],scaled lipid accumulation score,[6],≤ 0
CC(C)(C)n1nc(Cc2cccc3ccccc23)c2c(N)ncnc21,scaled lipid accumulation score,[6],≤ 0
CCCCC[C@@](C)(O)/C=C/[C@H]1C(=O)C[C@H](O)[C@@H]1C/C=C\CCCC(=O)O [15(R)-15-methyl Prostaglandin D2],scaled lipid accumulation score,[6],≤ 0
CCCCCCCCCCCCCC(=O)N[C@H](C)[C@@H](O)c1ccccc1 [D-erythro-MAPP],scaled lipid accumulation score,[6],≤ 0 and 0.048
CC1(C2CCCC2)Cc2cc(OCC(=O)O)c(Cl)c(Cl)c2C1=O (stereo not given),scaled lipid accumulation score,[2],≤ -0.055
same,scaled lipid accumulation score,library stock concentration: 14 mM,≤ -0.021
N[C@@H](C(=O)N[C@@H]1C(=O)N2C(C(=O)O)=C(CSc3cn[nH]n3)CS[C@H]12)c1ccc(O)cc1,scaled lipid accumulation score,[2],≤ 0
"CCCCC/C=C/C=C1/C=CC(=O)[C@@H]1C/C=C\CCCC(=O)O [15-deoxy-.DELTA.12,14-Prostaglandin A2]",scaled lipid accumulation score,[6],≤ 0
CC(=O)c1ccc2c(c1)N(CCCN(C)C)c1ccccc1S2 [Acetopromazine maleate salt],scaled lipid accumulation score,,0.726
CCC(=O)c1ccc2c(c1)N(CCCN(C)C)c1ccccc1S2.Cl [Propionylpromazine hydrochloride],scaled lipid accumulation score,[2],0.862 (active)
CC(=O)c1ccc2c(c1)N(CCCN(C)C)c1ccccc1S2.O=C(O)/C=C\C(=O)O [Acepromazine maleate],scaled lipid accumulation score,[2],0.989 (active)
CC(=O)c1ccc2c(c1)N(CCCN(C)C)c1ccccc1S2 [Acepromazine maleate],scaled lipid accumulation score,library stock concentration: 4.5 mM,0.524
CC#CCC(C)[C@@H](O)/C=C/[C@@H]1[C@H]2C/C(=C\CCCC(=O)O)C[C@H]2C[C@H]1O (stereo partly drawn) [5-cis-15(R)-Iloprost],scaled lipid accumulation score,[6],≤ 0
CN(C)[C@@H]1C(O)=C(C(N)=O)C(=O)[C@@]2(O)C(O)=C3C(=O)c4c(O)cccc4[C@@](C)(O)[C@H]3[C@H](O)[C@@H]12 [Oxytetracycline hydrochloride],scaled lipid accumulation score,[2],≤ 0
CN(C)[C@@H]1C(O)=C(C(N)=O)C(=O)[C@@]2(O)C(O)=C3C(=O)c4c(O)cccc4[C@@](C)(O)[C@H]3[C@H](O)[C@@H]12 [Oxytetracycline],scaled lipid accumulation score,library stock concentration: 4 mM,0.025
same,scaled lipid accumulation score,[2],≤ 0
CN(C)[C@@H]1C(O)=C(C(N)=O)C(=O)[C@@]2(O)C(O)=C3C(=O)c4c(O)cccc4[C@@](C)(O)[C@H]3[C@H](O)[C@@H]12 [Oxytetracycline dihydrate],scaled lipid accumulation score,,0.056
C[C@@H](O)CN(CCN(C[C@@H](C)O)C[C@@H](C)O)C[C@@H](C)O,scaled lipid accumulation score,[2],≤ 0
NNC(=O)c1ccncc1.Nc1ccc(C(=O)O)c(O)c1 [Pasiniazid],scaled lipid accumulation score,[2],≤ -0.027
C#CCCC[C@@H](O)CCCCCCCCCCC(=O)O [12(S)-hydroxy-16-Heptadecynoic Acid],scaled lipid accumulation score,[6],≤ 0
COC(=O)CCSCc1ccc(-c2onc(C)c2NC(=O)OC(C)c2ccccc2Cl)cc1 (stereo not given),scaled lipid accumulation score,[1],0.07
same,scaled lipid accumulation score,[2],≤ 0
Clc1ccc(Cn2c(CN3CCCC3)nc3ccccc32)cc1 [Clemizole hydrochloride],scaled lipid accumulation score,,0.205
O=C(O)c1c(Sc2ccccc2)c2cc(Cl)ccc2n1Cc1ccc(Cl)cc1,scaled lipid accumulation score,[2],≤ -0.001
Cl.Clc1ccc(Cn2c(CN3CCCC3)nc3ccccc32)cc1 [Clemizole hydrochloride],scaled lipid accumulation score,[2],0.991 (active)
CCCCCC(O)C=CC1C2CC(CO2)C1CC=CCCCC(=O)O (stereo not given),scaled lipid accumulation score,[6],≤ 0 and ≤ -0.021
COCC[n+]1c2c(n(Cc3cnccn3)c1C)C(=O)c1ccccc1C2=O [YM155 (Sepantronium Bromide)],scaled lipid accumulation score,[1],0.529
same,scaled lipid accumulation score,[2],0.748
Cl.N#CC1=C(N)NC(=C2C(=O)C=CC=C2OCC2CC2)C=C1C1CCNCC1,scaled lipid accumulation score,[2],1.09 (active)
N#Cc1c(C2CCNCC2)cc(-c2c(O)cccc2OCC2CC2)nc1N,scaled lipid accumulation score,[3],≤ -0.016
same,scaled lipid accumulation score,[4],≤ -0.016
same,scaled lipid accumulation score,[5],0.483
N#Cc1c(C2CCNCC2)cc(-c2c(O)cccc2OCC2CC2)nc1N [IKK-2 Inhibitor VIII],scaled lipid accumulation score,[1],0.136
"N#CCCc1ccc2c(c1)-c1[nH]c3ccc([N+](=O)[O-])cc3c1CC(=O)N2 [Alsterpaullone, 2-Cyanoethyl]",scaled lipid accumulation score,[1],0.08
CCCCCCCC/C=C\CCCCCCCCCCCCCC(=O)N[C@@H](CO)[C@H](O)/C=C/CCCCCCCCCCCCC [Nervonic Ceramide],scaled lipid accumulation score,[6],0.002
CCCCC[C@@H](O)/C=C/[C@H]1[C@H](O)CC(=O)[C@@H]1C/C=C\CCCC(=O)O [15(R)-Prostaglandin E2],scaled lipid accumulation score,[6],≤ 0
CN1CCN(CCCN2c3ccccc3Sc3ccc(C(F)(F)F)cc32)CC1,scaled lipid accumulation score,[2],0.99 (active)
CN1CCN(CCCN2c3ccccc3Sc3ccc(C(F)(F)F)cc32)CC1 [Trifluoperazine],scaled lipid accumulation score,[7],0.434
CN(C)CCCN1c2ccccc2Sc2ccc(C(F)(F)F)cc21 [Triflupromazine hydrochloride],scaled lipid accumulation score,,0.585
same,scaled lipid accumulation score,library stock concentration: 5.1 mM,0.697
same,scaled lipid accumulation score,[2],0.508 and 0.792
CN1CCN(CCCN2c3ccccc3Sc3ccc(C(F)(F)F)cc32)CC1.Cl.Cl [Trifluoperazine dihydrochloride],scaled lipid accumulation score,[2],0.914 (active)
CN1CCN(CCCN2c3ccccc3Sc3ccc(C(F)(F)F)cc32)CC1 [Trifluoperazine dihydrochloride],scaled lipid accumulation score,,0.393
CCSc1ccc2c(c1)N(CCCN1CCN(C)CC1)c1ccccc1S2 [Thiethylperazine malate],scaled lipid accumulation score,,0.362
CN1CCN(CCCN2c3ccccc3Sc3ccc(C(F)(F)F)cc32)CC1 [Trifluoperazine 2HCl],scaled lipid accumulation score,[1],≤ 0
same,scaled lipid accumulation score,[2],0.815
CN1CCN(CCCN2c3ccccc3Sc3ccc(C(F)(F)F)cc32)CC1.Cl.Cl [Trifluoperazine],scaled lipid accumulation score,library stock concentration: 10.4 mM,0.892 (active)
CN1CCN(CCCN2c3ccccc3Sc3ccc(C(F)(F)F)cc32)CC1 [Trifluoperazine hydrochloride],scaled lipid accumulation score,[2],0.396
O=C(O)CCC/C=C\C[C@@H]1[C@@H](/C=C/[C@@H](O)COc2cccc(C(F)(F)F)c2)[C@H](O)C[C@@H]1O [Fluprostenol],scaled lipid accumulation score,[6],0.005 and ≤ -0.021
Cn1c(=O)cc(N2CCC[C@@H](N)C2)n(Cc2cc(F)ccc2C#N)c1=O [Trelagliptin],scaled lipid accumulation score,[1],≤ -0.009
same,scaled lipid accumulation score,[2],≤ 0
O=C(O)CCC/C=C\C[C@H]1C(=O)C=C[C@@H]1/C=C/[C@@H](O)CCc1ccccc1 [17-phenyl trinor Prostaglandin A2],scaled lipid accumulation score,[6],≤ 0
Cc1cc([N+](=O)[O-])ccc1NS(=O)(=O)c1cc(Cl)ccc1Cl,scaled lipid accumulation score,[1],≤ -0.009
same,scaled lipid accumulation score,[2],0.147
Nc1nc2c(cnn2CCc2ccccc2)c2nc(-c3ccco3)nn12,scaled lipid accumulation score,[2],0.583
CCCCC[C@@](C)(O)/C=C/[C@H]1[C@H](O)CC(=O)[C@@H]1C/C=C\CCCC(=O)O [15(R)-15-methyl Prostaglandin E2],scaled lipid accumulation score,[6],≤ 0
CCCCC/C=C\C/C=C\C/C=C\C/C=C\CCCC(=O)O[C@@H](CO)COCCCCCCCCCCCCCCCC [1-Hexadecyl-2-arachidonoyl-glycerol],scaled lipid accumulation score,[6],0.044
CC(C)Oc1ccc(C(=O)N[C@H](CNC(=O)CN(C)C)Cc2ccc(-c3cn4cccc([C@H](C)O)c4n3)cc2)cc1Cl [listing 1 of 2 here],scaled lipid accumulation score,[2],0.882 (active)
CC(C)Oc1ccc(C(=O)N[C@H](CNC(=O)CN(C)C)Cc2ccc(-c3cn4cccc([C@H](C)O)c4n3)cc2)cc1Cl [listing 2 of 2 here],scaled lipid accumulation score,[1],0.464
CCCCCCCC/C=C\CCCCCCCC(=O)N[C@H](CO)Cc1ccc(O)cc1,scaled lipid accumulation score,[6],≤ 0
COCCOc1cc2ncnc(Cl)c2cc1OCCOC,scaled lipid accumulation score,[2],≤ 0
CSc1ccc2c(c1)N(CCC1CCCCN1C)c1ccccc1S2 (stereo not given) [Thioridazine hydrochloride],scaled lipid accumulation score,,0.711
same,scaled lipid accumulation score,[7],0.586
same,scaled lipid accumulation score,[2],0.072 and 0.283
O=C(O)COCCN1CCN(C(c2ccccc2)c2ccc(Cl)cc2)CC1 (stereo not given) [Cetirizine],scaled lipid accumulation score,[2],≤ 0
CN1[C@@H](CC(=O)c2ccccc2)CCC[C@H]1C[C@H](O)c1ccccc1,scaled lipid accumulation score,[2],≤ 0
CN(C)C(=O)C(CCN1CCC(O)(c2ccc(Cl)cc2)CC1)(c1ccccc1)c1ccccc1 [Loperamide HCl],scaled lipid accumulation score,[1],0.485
same,scaled lipid accumulation score,[2],0.611
O=C(O)COCCN1CCN(C(c2ccccc2)c2ccc(Cl)cc2)CC1 (stereo not given) [Cetirizine hydrochloride],scaled lipid accumulation score,[2],≤ -0.027
CN1[C@@H](CC(=O)c2ccccc2)CCC[C@H]1C[C@H](O)c1ccccc1 [Lobeline alpha (-) hydrochoride],scaled lipid accumulation score,,0.216
CN1CCC[C@@H]1CCO[C@](C)(c1ccccc1)c1ccc(Cl)cc1 [Clemastine Fumarate],scaled lipid accumulation score,[1],0.249
same,scaled lipid accumulation score,[2],0.819
O=C(O)COCCN1CCN([C@H](c2ccccc2)c2ccc(Cl)cc2)CC1,scaled lipid accumulation score,[2],≤ 0
CN1CCCC1CCOC(C)(c1ccccc1)c1ccc(Cl)cc1.O=C(O)/C=C/C(=O)O (stereo not given) [Clemastine fumarate],scaled lipid accumulation score,[2],0.942 (active)
CSc1ccc2c(c1)N(CCC1CCCCN1C)c1ccccc1S2 (stereo not given) [Thioridazine HCl],scaled lipid accumulation score,library stock concentration: 5.4 mM,0.47
CN1[C@@H](CC(=O)c2ccccc2)CCC[C@H]1C[C@H](O)c1ccccc1 [Lobeline hydrochloride],scaled lipid accumulation score,[2],≤ 0 and 0.256
CN1CCC[C@@H]1CCO[C@](C)(c1ccccc1)c1ccc(Cl)cc1 [Clemastine fumarate] [listing 1 of 2 here],scaled lipid accumulation score,,0.619
CN1[C@@H](CC(=O)c2ccccc2)CCC[C@H]1C[C@H](O)c1ccccc1 [alpha-Lobeline hydrochloride],scaled lipid accumulation score,[2],0.493
CN1CCC[C@@H]1CCO[C@](C)(c1ccccc1)c1ccc(Cl)cc1.O=C(O)/C=C/C(=O)O [Clemastine fumarate],scaled lipid accumulation score,[2],0.861 (active)
CN1CCC[C@@H]1CCO[C@](C)(c1ccccc1)c1ccc(Cl)cc1 [Clemastine],scaled lipid accumulation score,[2],0.362
CN1CCC[C@@H]1CCO[C@](C)(c1ccccc1)c1ccc(Cl)cc1 [Clemastine fumarate] [listing 2 of 2 here],scaled lipid accumulation score,library stock concentration: 5.8 mM,0.885 (active)
CN1[C@@H](CC(=O)c2ccccc2)CCC[C@H]1C[C@H](O)c1ccccc1 [Lobeline],scaled lipid accumulation score,library stock concentration: 5.9 mM,≤ -0.006
O=C(O)COCCN1CCN(C(c2ccccc2)c2ccc(Cl)cc2)CC1 (stereo not given) [Cetirizine dihydrochloride],scaled lipid accumulation score,,0.024
same,scaled lipid accumulation score,[2],0.244 and ≤ -0.001
CN(C)C(=O)C(CCN1CCC(O)(c2ccc(Cl)cc2)CC1)(c1ccccc1)c1ccccc1 [Loperamide hydrochloride],scaled lipid accumulation score,,0.682
same,scaled lipid accumulation score,[2],0.699 and 0.787
O=C(O)COCCN1CCN(C(c2ccccc2)c2ccc(Cl)cc2)CC1 (stereo not given) [Cetirizine DiHCl],scaled lipid accumulation score,[1],≤ 0
same,scaled lipid accumulation score,[2],≤ 0
